Screening data from PubChem.
RORgamma inh = qHTS for inhibitors of ROR gamma transcriptional activity; Nuclear receptor ROR-gamma (Mus musculus), P51450; Potency, µM (series often up to 53.6 µM), usual class: inhibitors; Drosophila S2 Gal4-RORgamma UAS-luciferase reporter, 20 h; 310,000 compounds, 5.4% hits; note: nearly all actives have a fitted effect of over 60% in size
Target sequence (P51450 whole entry, looked up, the tested form may be a part): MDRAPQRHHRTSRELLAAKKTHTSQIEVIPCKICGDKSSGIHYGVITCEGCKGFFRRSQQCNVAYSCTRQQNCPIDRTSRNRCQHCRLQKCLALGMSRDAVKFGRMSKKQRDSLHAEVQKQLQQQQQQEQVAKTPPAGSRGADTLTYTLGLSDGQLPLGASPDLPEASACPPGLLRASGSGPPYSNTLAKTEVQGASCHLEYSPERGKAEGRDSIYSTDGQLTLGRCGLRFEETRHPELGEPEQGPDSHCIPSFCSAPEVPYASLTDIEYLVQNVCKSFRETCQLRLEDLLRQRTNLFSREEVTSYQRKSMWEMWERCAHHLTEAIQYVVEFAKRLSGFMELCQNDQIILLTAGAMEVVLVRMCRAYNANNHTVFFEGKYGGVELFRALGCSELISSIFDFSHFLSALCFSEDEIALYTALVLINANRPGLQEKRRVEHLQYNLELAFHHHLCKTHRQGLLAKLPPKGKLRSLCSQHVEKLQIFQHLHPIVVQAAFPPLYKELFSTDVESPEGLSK
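Stable Schneider cell line, Gal4 DNA-binding domain fused to ROR gamma, UAS-luciferase. Cmpd 1 hr RT → CuSO4 700 uM final → 20 hr RT → luciferase reagent 10 min → luminescence.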
BCR signal inh = qHTS Assay to Find Inhibitors of Chronic Active B-Cell Receptor Signaling; ABC-DLBCL IkBa-CBG/CBR reporter, luminescence ratio, 4 h; Potency, µM (series often up to 46.1 µM), hits mostly inhibitors; 340,000 compounds, 0.05% hits; AID 493014, 2011; active = well fitted inhibition curve with a large enough effect in the signal ratio, with a control signal flat, not every such curve was filed as active; inconclusive = small, poorly fitted or top-dose-only effect, or effect the other way, or a change in a side signal; the % refers to the signal ratio
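TMD8 ABC-DLBCL cells carrying doxycycline-inducible green luciferase fused to IkappaBalpha plus unfused red luciferase were exposed to compounds (up to 46 uM) for 4 hrs at 37C. Activity came from the overlap-corrected green/red luminescence ratio.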
VP16 counter = VP16 counterscreen qHTS for inhibitors of ROR gamma transcriptional activity; Drosophila S2 Gal4-VP16 UAS-luciferase, luminescence, 20 h; Potency, µM (highest dose often 53.6 µM), actives largely listed as inhibitors; 310,000 compounds, 3.5% hits; AID 2546, 2010;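 note: Gal4-VP16 expression switched on by copper sulfate through the metallothionein promoter; nearly all actives have a fitted effect of over 50% in size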
SW480 rerep = A quantitative high throughput screen for small molecules that induce DNA re-replication in SW480 colon adenocarcinoma cells. SW480 DNA re-replication, Hoechst DNA content imaging, 48 h. Potency, µM (top dose mostly 46.1 µM), usual class: activators. 340,000 compounds, 1.8% hits; note: nearly all actives have a fitted effect of over 55% in size
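Cells (250 per well) received 23 nL compound or DMSO by pin tool and were kept 48 hr at 37 C, 5% CO2. Nuclei were then stained with Hoechst for 40 min and scanned for DNA content.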
MCF10A rerep = A quantitative high throughput screen for small molecules that induce DNA re-replication in MCF 10a normal breast cells | Potency, µM (titrated, usually from 46.1 µM), hits mostly activators | AID 624296, 2012 | 350,000 compounds, 2.9% hits | MCF 10A DNA re-replication, Hoechst nuclear intensity, 48 h; note: nearly all actives have a fitted effect of over 50% in size
Giardia kill = Small Molecules that selectively kill Giardia lamblia: qHTS; Giardia lamblia trophozoite viability; activity change, % at 7.66 µM, hits read low; 340,000 compounds, 0.15% hits; AID 540267, 2011; in the data active = activity change below about -80%; inconclusive = between about -30% and that limit;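 note: parasites exposed to compound for two days anaerobically before the ATP read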
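Media and compound were dispensed first, then trophozoites at 100 cells/well; plates sat 48 hrs at 37 deg C without oxygen before ATP luminescence reagent was added and read after 15-30 min at room temperature.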
Numbers stand for hits; i = inactive; ? = inconclusive; nt = no result shown; ! = not confirmed by another sample; [ ] = another dose, or the depositor's remark. A selection: hits, their analogues and other compounds. The true share with any hit is near 8.3%. Unless noted, calls come from the whole dose curve; as a rule, active = well fitted curve in the direction sought with a large enough effect; inconclusive = small, poorly fitted or top-dose-only effect, or another doubt; inactive = no such curve, though single readings can be large; an effect the other way counts as inactive or inconclusive.

SMILES | RORgamma inh | BCR signal inh | VP16 counter | SW480 rerep | MCF10A rerep | Giardia kill
CCN(CC)CCOC(=O)c1ccc(N/C=C(/C#N)c2nc(-c3cccc(OC)c3)cs2)cc1 | i | ? | i | i | i | i
O=C/C(=C\Nc1ccc(S(=O)(=O)CCO)cc1)c1nc2cc(Cl)ccc2o1 | 8.9µM | i | i | ? | 23µM | i
COc1ccc(NC(=S)NC(C)c2ccncc2)cc1OC (stereo not drawn) | i | i | i | i | i | i
COc1ccc(OC)c(NC(=O)CCN2CCN(C/C=C/c3ccccc3)CC2)c1 | i | i | i | i | i | i
COc1ccc2nc(NC(=O)Nc3cccc4ccccc34)sc2c1 | i | ? | i | i | 9.2µM | i
O=C(CCCC(=O)NN=Cc1ccccc1Cl)NN=Cc1ccccc1Cl | nt | nt | nt | i | i | i
COc1ccc(C(=O)C[n+]2cccc(C)c2C)cc1[N+](=O)[O-] | i | i | i | i | i | i
CCN(CC)c1ccc(/C=N/NC(=O)C(O)(c2ccccc2)c2ccccc2)o1 | 5.62µM | ? | 3.98µM | ? | 7.31µM | nt
CCn1ccnc1CN(C)Cc1cn(-c2cccc(C)c2)nc1-c1cccc(F)c1 | 1.58µM | ? | 15.8µM | ? | 5.8µM | i
CCNC(=S)N1CCC(C(N)=O)CC1 | i | i | i | i | i | i
Cc1noc(C)c1C(=O)N1CCCC(C(=O)c2cccc(C(F)(F)F)c2)C1 (stereo not drawn) | i | i | i | 5.8µM | i | i
COc1ccc(NCc2ccc([N+](=O)[O-])s2)c(OC)c1 | i | ? | 11µM | nt | i | ?
CN(C)C(=O)c1ccc(N/C=C(\C=O)c2nc3ccccc3o2)cc1 | ? | i | i | i | i | i
Cc1ccc(CC(=O)Nc2ncc([N+](=O)[O-])s2)cc1 | i | ? | i | i | i | -91.5
CC(C)CN1C(=O)c2ccc(C(=O)Nc3ccncc3)cc2C1=O | ? | i | 20µM | i | i | i
COc1ccc(C(=O)O/N=C(\N)c2cccc(C)c2)cc1OC | 1µM | ? | ? | i | i | i
COC(=O)CSc1nc(C)cc(C)c1C#N | i | ? | i | i | i | i
COc1cc(/C=C(\C#N)C(=O)Nc2ccc3c(c2)OCCO3)ccc1O | ? | ? | ? | ? | ? | i
N#Cc1ccc(C#Cc2ccc3oc4ccccc4c(=O)c3c2)cc1 | nt | i | nt | i | i | i
O=C(CN1CCC(NC(=O)c2ccc(Br)cc2)CC1)NCc1cccs1 | i | i | i | ? | ? | i
Cc1cc(C)cc(OCC(=O)N(Cc2ccc(N(C)C)cc2)C2CCS(=O)(=O)C2)c1 (stereo not drawn) | i | i | i | i | i | i
CSc1ncc(C(=O)Nc2cccc(C)c2C)c(C)n1 | i | i | i | i | i | i
O=C(OCc1ccc(O)cc1)c1c(-c2ccsc2)oc2ccc(N3CCOCC3)cc12 | i | ? | i | 21µM | 21µM | i
O=C(CCN1C(=O)C2C3CCC(C3)C2C1=O)Nc1ccc(Br)cc1 (stereo not drawn) | i | i | i | 12µM | i | i
COCC(=O)N/N=C\c1cccc(OC)c1OC/C=C/c1ccccc1 | 13µM | i | ? | 16µM | i | i
SMILES | RORgamma inh | BCR signal inh | VP16 counter | SW480 rerep | MCF10A rerep | Giardia kill
Cc1cccc(-n2c(C)cc(/C=N/n3cnnc3)c2C)c1 | ? | i | 20µM | i | ? | i
Clc1ccc(Cn2ncc3c(NCc4ccccc4)ncnc32)cc1 | ? | ? | i | ? | 6.5µM | i
CCOC(=O)c1c(-c2ccc(C)o2)csc1NC(=O)CN1CCC(C(N)=O)CC1 | i | i | i | ? | ? | i
CCCN(CCC)C(=S)NC(=O)c1ccc(-c2ccccc2)cc1 | 0.501µM | ? | 0.126µM | ? | i | i
CCc1nc(Sc2nc(C)cc(C)n2)c2oc3ccccc3c2n1 | i | i | i | ? | ? | i
COc1cccc(OC)c1OCCNCC1CSc2ccccc2O1 (stereo not drawn) | nt | nt | nt | i | i | i
CC(C)=CC(=O)O[C@@H]1Cc2cc3ccc(=O)oc3cc2OC1(C)C | nt | i | nt | i | i | i
O=C(Nc1cccc(Cl)c1)c1ccc(F)c(S(=O)(=O)N2CCN(c3ccccn3)CC2)c1 | ? | ? | i | i | 23.1µM! | i
CC(C)(C)C(=O)N1CCC[C@H]1C(O)(c1ccccc1)c1ccccc1 | ? | ? | 22.4µM | ? | i | i
COc1cccc(NC(=S)N(Cc2ccccn2)Cc2ccccc2Cl)c1 | 6.3µM | i | ? | i | i | i
Cc1cccc(/C=N/NC(=O)c2ccc(F)cc2)n1 | 7.08µM | ? | ? | ? | i | i
